Assay [1] can be described thus: NCI Yeast Anticancer Drug Screen. Data for the rad50 strain (AID 155).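 Also: 0% = growth of vehicle-only cultures of the same strain.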 The note with it: S. cerevisiae rad50 strain growth inhibition; at 50.0 µM; stronger effect = higher value. The method in brief: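 Yeast carrying a defined DNA repair defect were exposed to test compounds, and growth was compared with vehicle-treated controls to give percent inhibition.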
Assay [2] is described as follows: NCI Yeast Anticancer Drug Screen. Data for the mec2-1 strain (AID 157). The note with it: S. cerevisiae mec2-1 strain, at 50.0 µM, stronger effect = higher value. The method, boiled down:
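Vehicle-treated cultures served as reference for growth inhibition of compound-exposed mec2-1 yeast.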

The nature of assay [3]: NCI Yeast Anticancer Drug Screen. Data for the sgs1 mgt1 strain (AID 161).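 Also: 0% = growth of cultures given vehicle only.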 The note with it: S. cerevisiae sgs1 mgt1 strain, at 50.0 µM, stronger effect = higher value. The method in brief:
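Inhibition of yeast growth, normalised to vehicle-treated controls, is reported for a strain bearing genetic alterations in DNA damage repair.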

Assay [4] can be described thus: NCI Yeast Anticancer Drug Screen. Data for the cln2 rad14 strain (AID 165).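 Also: 0% = growth equal to vehicle treated cultures.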 The note with it: S. cerevisiae cln2 rad14 strain, at 50.0 µM, stronger effect = higher value. The method in brief: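 Each compound was tested on cln2 rad14 yeast. Inhibition of growth was calculated against vehicle-exposed controls.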
Assay [5] is described as follows: NCI Yeast Anticancer Drug Screen. Data for the bub3 strain (AID 167). The note with it: S. cerevisiae bub3 mutant strain, at 50.0 µM, stronger effect = higher value. The method, boiled down: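 Compounds were applied to a genetically altered yeast strain carrying a cell-cycle control defect. Growth inhibition was scored against vehicle-treated controls.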
Assay [6] in a line: NCI Yeast Anticancer Drug Screen. Data for the mlh1 rad18 strain (AID 175). The note with it: S. cerevisiae mlh1 rad18 strain growth inhibition; at 50.0 µM; stronger effect = higher value. The method, boiled down:
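Vehicle-treated cultures served as the reference for growth inhibition in a yeast strain carrying DNA damage repair alterations exposed to each compound.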

The structures appear in SMILES notation. The panel holds about 79,000 compounds, 15% with a hit somewhere; the sample as a whole holds those more often. Unmarked numbers belong to inactive results. Activity calls are given as the source filed them. Rule as the data show it: active = growth inhibition above about 70%; inactive = the rest.

In the case of `c1ccc(CC2(c3ccccc3)OCc3ccccc32)cc1` (stereo not given), the growth inhibition in assay [1] is 6%; in assay [2], 12.2%; in assay [3], 17.6%; in assay [4] it was 15.4%; in assay [5], -2.2%; in assay [6] it was 20.5%.
Turning to `O=S(=O)(NC/C=C/c1ccccc1)c1ccccc1`, the growth inhibition is -6.95% in assay [1]; 16.7% in assay [2]; -0.45% in assay [3]; 26.9% in assay [4]; 4.65% in assay [5]; -39.9% in assay [6].
Consider `CO[C@H]1C[C@H]2[C@@H]3CCC4=CC(=O)C=C[C@]4(C)[C@@]3(F)[C@@H](O)C[C@]2(C)[C@@]1(O)C(=O)COC(C)=O`, for which the growth inhibition in assay [1] is 6.55%; in assay [2], -0.35%; in assay [3], 22.8%; in assay [4], 33.2%; in assay [5] it was 1.05%; in assay [6] it was -6.55%.
`COc1cc(C=O)ccc1OC(=O)Nc1cc(Cl)ccc1C`: the growth inhibition in assay [1] is 6.6%; in assay [2], 6.7%; in assay [3], 10.8%; in assay [4] it was 5.75%; in assay [5] it was 13.2%; in assay [6], 8.85%.
In the case of `CSc1ccc(C(=NO)c2ccc(SC)cc2)cc1`, the growth inhibition in assay [1] is -11.4%; in assay [2], 17.8%; in assay [3], -1.3%; in assay [4], -0.85%; in assay [5] it was -8.5%; in assay [6], -11.7%.
With `O=C(NCCN1CCCC1)NC1CCCCC1`, the growth inhibition was -2.25% in assay [1]; 2.35% in assay [2]; 3.85% in assay [3]; -69.5% in assay [4]; 8.2% in assay [5]; 14.8% in assay [6].
For the compound `Cc1ccc(-c2cc(=O)c3cc(C)c(C)c(C(=O)O)c3o2)cc1N`, the growth inhibition in assay [1] was -8.6%; in assay [2] it was -3.55%; in assay [3], 11.9%; in assay [4], 6.1%; in assay [5] it was 14.2%; in assay [6], -7.4%.
With `CC(C)CCCC(C)C1CCC2(C)C3CCC(C(C)O)C(C)(CCCO)C3CCC12C` (stereo not given), the growth inhibition in assay [1] was 47.8%; in assay [2] it was 27.4%; in assay [3], 61.4%; in assay [4], 38.1%; in assay [5], 23.8%; in assay [6], 55.9%.
In the case of `O=C1OC(=O)C2CCCCC12` (stereo not given), the growth inhibition in assay [1] is 29.9%; in assay [2], -11.9%; in assay [3], -11.4%; in assay [4], -48.3%; in assay [5], 8.95%; in assay [6], 18.9%.
In the case of `COC(=O)C1(C)CCCC2(C)C3CC(O)C(C(C)C)=CC3(O)CCC12` (stereo not given), the growth inhibition was 10.2% in assay [1]; -4.65% in assay [2]; 15.9% in assay [3]; -12.6% in assay [4]; -1% in assay [5]; 15.3% in assay [6].
In the case of `C=CCC(O)c1ccc(OC)c(OC)c1` (stereo not given), the growth inhibition in assay [1] is 2.55%; in assay [2], -3.3%; in assay [3] it was -6.3%; in assay [4], -19.1%; in assay [5] it was 3.4%; in assay [6], 0.55%.
Regarding `CC(=O)Oc1cc2c3ccccc3ccc2c2ccccc12`, the growth inhibition in assay [1] is 13%; in assay [2] it was -9.5%; in assay [3], 10.1%; in assay [4], -2.9%; in assay [5], 8.85%; in assay [6], 0.05%.
Regarding `O=C1C[C@@H]2[C@@H](CCC23CCCC3)N1`, the growth inhibition in assay [1] is 17.8%; in assay [2], 12.9%; in assay [3], -9.75%; in assay [4] it was 20.4%; in assay [5] it was 15.2%; in assay [6], 20.6%.
For the compound `Cc1cc(OCC(=O)O)c(C)cc1Cl`, the growth inhibition in assay [1] is -21.6%; in assay [2] it was -17.1%; in assay [3], -12.5%; in assay [4], -0.25%; in assay [5] it was -7.5%; in assay [6], -13.6%.
For `COC1OC(COCc2ccccc2)C(OCc2ccccc2)C(OC)C1O` (stereo not given), the growth inhibition in assay [1] is -37.6%; in assay [2], -3%; in assay [3], 5.6%; in assay [4], -40.9%; in assay [5], -2.3%; in assay [6], -17.6%.
Consider `CC1=CC(C/C(C)=C/COc2ccc3ccc(=O)oc3c2)OC1=O` (stereo not given), for which the growth inhibition in assay [1] is 8.15%; in assay [2], -38.9%; in assay [3] it was 11.7%; in assay [4], 11.3%; in assay [5], -0.8%; in assay [6] it was 7.75%.
Consider `ClCC1=NC2C(Cl)C(Cl)C(Cl)C(Cl)C2N1` (stereo not given), for which the growth inhibition in assay [1] is 87.8% (active); in assay [2], 77% (active); in assay [3] it was 94.7% (active); in assay [4], 87.5% (active); in assay [5] it was 75.9% (active); in assay [6], 94% (active).
For the compound `NC1CC(=O)c2c(Cl)sc(Cl)c21` (stereo not given), the growth inhibition in assay [1] was 51.4%; in assay [2], 35.7%; in assay [3], 60.5%; in assay [4], 41.6%; in assay [5], 27.6%; in assay [6], 1.15%.
For the compound `COc1ccc(N)nn1`, the growth inhibition in assay [1] is 1.6%; in assay [2], -6.9%; in assay [3], -9.15%; in assay [4], 7.5%; in assay [5] it was 4.75%; in assay [6], -10.2%.
`O=C1CSC(c2cccc(Cl)c2)N1CCN1C(=O)CSC1c1cccc(Cl)c1` (stereo not given): the growth inhibition is -14.6% in assay [1]; 9% in assay [2]; -2.55% in assay [3]; -20.8% in assay [4]; 2.75% in assay [5]; -6.6% in assay [6].

For the origin of these results see PubChem BioAssay (NCI).
